Compounds with a hit are over-represented: about 5.4% of the library has one in this group of screens.
VACV mCherry inh: vaccinia inhibition (mCherry reporter). Potency, µM (titrated, usually from 36.5 µM), usual class: inhibitors. Vaccinia virus mCherry reporter infection, fluorescence. 310,000 compounds, 0.63% hits; calls by dose curve; tested in A549 cells; further: nearly all actives have a fitted effect of over 35% in size
Vaccinia Venus: inhibitors of vaccinia virus (Venus reporter) | Vaccinia virus Venus reporter expression, fluorescence | Potency, µM (titrated, usually from 36.5 µM), most hits filed as inhibitors | 330,000 compounds, 0.46% hits; calls by dose curve; tested in A549 cells; further: nearly all actives have a fitted effect of over 30% in size
LASV entry inh: inhibitors of Lassa virus binding or cell entry; Lassa virus pseudotype entry inhibition, cell reporter; Potency, µM (top dose mostly 37.9 µM), usual class: inhibitors; 300,000 compounds, 1.2% hits; AID 540256; calls by dose curve; tested in HEK293 cells; further: nearly all actives have a fitted effect of over 50% in size
Sm TGR block: S. mansoni TGR enzyme inhibition. Q962Y6. purified TGR, DTNB reduction, TNB absorbance 405 nm. Potency, µM (doses to about 114 µM), most hits filed as inhibitors. 360,000 compounds, 3% hits. AID 485364; active means well fitted inhibition curve with a large enough effect; inconclusive means small, poorly fitted or top-dose-only effect; inactive means no such curve, though single readings can be large or run the other way; further: nearly all actives have a fitted effect of over 60% in size
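Kinetic colorimetric format: TGR-catalysed, NADPH-driven DTNB reduction monitored via TNB absorbance. Enzyme dispensed at 20 nM; compound exposure 15 min at room temperature before reaction start.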
FMDV inh: blocks foot and mouth disease virus | FMDV antiviral cell-based qHTS | Potency, µM (titrated, usually from 57.9 µM), actives largely listed as inhibitors | 410,000 compounds, 1.2% hits; calls by dose curve; tested in HEK293T cells; further: read-out not given here; nearly all actives have a fitted effect of over 45% in size
Marburg entry inh: Marburg virus entry inhibition; Marburg virus pseudotyped entry inhibition, cell reporter; Potency, µM (series often up to 37.8 µM), most hits filed as inhibitors; 300,000 compounds, 1.8% hits; AID 540276; calls by dose curve; tested in HEK293 cells
Of the large screens only hits and unclear results are named; the others gave an inactive call.

CCN(C(=O)COC(=O)/C=C/c1ccc(C)o1)c1c(N)n(Cc2ccccc2)c(=O)[nH]c1=O	Sm TGR block 18µM
CCCCCCSc1cccc(-c2nc3cc(C)ccn3c2NCc2ccccc2)c1	Vaccinia Venus inconclusive (no result: LASV entry inh, Marburg entry inh)
O=C(Nc1ccc(N2CCCC2)c(Cl)c1)c1cccnc1	Sm TGR block 50µM (no result: VACV mCherry inh)
COC(=O)c1ccccc1NC(=O)N1CSC[C@H]1C(=O)OC	Sm TGR block 28µM (no result: VACV mCherry inh)
CC(=O)[C@@]1(O)CC[C@H]2[C@@H]3C[C@H](C)C4=CC(=O)CC[C@]4(C)[C@H]3CC[C@@]21C	LASV entry inh inconclusive, FMDV inh 28µM
COc1ccc(NC(=O)c2cccc3c(Br)cccc23)cc1	none (no result: VACV mCherry inh, Vaccinia Venus, LASV entry inh, Marburg entry inh)
Cc1cnc(SCc2ccccn2)nc1C1CCCN(C(=O)c2scc3c2CCCC3)C1 (configuration not stated)	VACV mCherry inh inconclusive, Vaccinia Venus inconclusive, FMDV inh 16µM (no result: LASV entry inh, Sm TGR block, Marburg entry inh)
CCOC(=O)c1c(C)[nH]c(C)c1S(=O)(=O)NCC(=O)NCc1ccccc1C	none (no result: Marburg entry inh)
CC(C)n1cc(/C=N/Nc2ccc(C(=O)O)cc2)c2ccccc21	FMDV inh 3.5µM
Cc1ccc(-c2cc(=O)c3cc(F)ccc3[nH]2)cc1	none
Cc1ccc(NS(=O)(=O)c2cccc(C(=O)NCC3CCCO3)c2)cc1 (configuration not stated)	LASV entry inh 10µM, Marburg entry inh inconclusive
O=C(Nc1ccccc1N1CCCCC1)c1ccc([N+](=O)[O-])o1	VACV mCherry inh 13µM, Vaccinia Venus inconclusive, LASV entry inh inconclusive
Cc1ccc(-n2c3nc(=O)[nH]c(=O)c-3cc3c(C)nn(-c4ccccc4)c32)cc1C	none
CCC1CN(CC(=O)NCc2ccc3c(c2)OCO3)Cc2ccc(Cl)cc2O1 (configuration not stated)	none (no result: LASV entry inh, Sm TGR block, Marburg entry inh)
Cc1nc(-n2nc(C)c(CCC(C)C)c2C)sc1C(=O)Nc1ccc(Cl)cc1	none
COc1nnc(-c2ccc(N3CCCCC3)c(NC(=O)c3ccccc3Cl)c2)c2ccccc12	LASV entry inh inconclusive, FMDV inh inconclusive, Marburg entry inh inconclusive
O=C(NCc1ccco1)/C(=C\c1ccc(F)cc1)NC(=O)c1ccco1	Sm TGR block 32µM, Marburg entry inh inconclusive
O=C(/C=C/C=C/c1ccccc1)c1ccco1	Sm TGR block 10µM (no result: LASV entry inh, Marburg entry inh)
O=c1c2cn[nH]c2nc(SCc2cccc(Br)c2)n1-c1ccc(Cl)cc1	none (no result: Marburg entry inh)
O=P(CCCCCCCCCP(=O)(c1ccccc1)c1ccccc1)(c1ccccc1)c1ccccc1	VACV mCherry inh inconclusive, Vaccinia Venus 16µM, LASV entry inh inconclusive, FMDV inh inconclusive, Marburg entry inh inconclusive
Cc1ccc(NC(=O)c2cc(=O)c3ccccc3o2)cc1S(=O)(=O)N1CCCCC1	VACV mCherry inh inconclusive, FMDV inh 25µM
CC(=O)O/N=C1\C(=O)N(Cc2ccc(C)cc2)c2ccccc21	LASV entry inh inconclusive, Sm TGR block 16µM, Marburg entry inh inconclusive
CC(NC(=O)c1ccco1)c1nnc2n1CCN(Cc1ccc(N(C)C)cc1)CC2 (configuration not stated)	none (no result: LASV entry inh, Sm TGR block, Marburg entry inh)
CCOc1ccc(/C=C/C(=O)Oc2ccccc2)cc1	Marburg entry inh inconclusive
COc1ccc(NC(=O)CN2CCCC2c2cccs2)cc1S(=O)(=O)N1CCCCC1 (configuration not stated)	FMDV inh 40µM (no result: VACV mCherry inh, Vaccinia Venus, LASV entry inh, Marburg entry inh)
Cc1ccccc1S(=O)(=O)NC1OC(=O)C(Oc2ccccc2)=C1Br (configuration not stated)	Sm TGR block 8.9µM
CCSC1=C(C#N)[C@@H](c2cccs2)C(C(=O)OC)=C(C)N1	none (no result: VACV mCherry inh, Vaccinia Venus, LASV entry inh, Sm TGR block, FMDV inh)
CC(=O)c1ccc(N2C(=O)N(Cc3cccc(C(F)(F)F)c3)c3ccccc3S2(=O)=O)cc1	LASV entry inh inconclusive, FMDV inh inconclusive (no result: Marburg entry inh)
Cc1cnc(SCC2CCCO2)nc1C1CCCN(Cc2cc3c(cc2Cl)OCO3)C1 (configuration not stated)	none (no result: LASV entry inh, Sm TGR block, Marburg entry inh)
COc1cccc(CNC(=O)COCc2cc(-c3ccc4c(c3)OCO4)on2)c1	none (no result: Marburg entry inh)
CCCCn1nc2cc(C(=O)NCC34CC5CC(CC(C5)C3)C4)ccc2c1OC	VACV mCherry inh 6.3µM, Vaccinia Venus inconclusive, FMDV inh inconclusive (no result: LASV entry inh, Marburg entry inh)
Cc1ccc(CNC(=O)CSc2ccc(-c3ccco3)nn2)cc1	Sm TGR block inconclusive, Marburg entry inh inconclusive
Cn1cccc1CC(=O)N/N=C/c1ccco1	Sm TGR block 40µM
O=C(CSc1nc2c([nH]c3ccccc32)c(=O)n1-c1ccccc1)Nc1ccccc1C(F)(F)F	none (no result: Marburg entry inh)
CC(C)C[C@H](NC(=O)OC(C)(C)C)c1nnc(SCc2ccccc2)o1	LASV entry inh inconclusive (no result: VACV mCherry inh, Vaccinia Venus)
CCN1CCCC1CNC(=O)c1cnn(-c2ncc(C)c(-c3ccc(F)cc3)n2)c1C(C)C (configuration not stated)	none (no result: LASV entry inh, Sm TGR block, Marburg entry inh)
CN(C)CC(C)(C)CNC(=O)c1cnn(-c2nccc(-c3ccc4c(c3)OCO4)n2)c1-c1ccco1	none (no result: LASV entry inh, Sm TGR block, Marburg entry inh)
COc1cccc(Nc2nc3c(S(=O)(=O)c4cc(C)ccc4C)nnn3c3ccsc23)c1	VACV mCherry inh inconclusive, Vaccinia Venus inconclusive (no result: Marburg entry inh)
Cc1noc2ncnc(Sc3ccccc3Cl)c12	VACV mCherry inh inconclusive, LASV entry inh inconclusive, Sm TGR block inconclusive, FMDV inh 39.8µM
CCCCn1c(=O)[nH]c(=O)c2c1nc(-c1ccc(C)c([N+](=O)[O-])c1)n2CC	LASV entry inh inconclusive, Marburg entry inh inconclusive
O=C(Cc1cccs1)OCC(=O)c1ccco1	Sm TGR block 25.1µM (no result: VACV mCherry inh)
CCOC(=O)c1c(C)[nH]c(C)c1S(=O)(=O)N1CCC(C(=O)Nc2ccccc2CC)CC1	none (no result: Marburg entry inh)
O=C(Nc1ccc(N2CCCCC2)c(Cl)c1)c1cccnc1	VACV mCherry inh 13µM, LASV entry inh 0.89µM, Marburg entry inh 1µM
O=C(Nc1cccc(-c2cccc(F)c2)c1)C1CCN(Cc2ccco2)CC1	none (no result: VACV mCherry inh, Vaccinia Venus, LASV entry inh, Marburg entry inh)
Cc1c(C(=O)NCc2ccc3c(c2)OCCO3)sc(=O)n1Cc1ccc(S(=O)(=O)N(C)C)cc1	FMDV inh 14.1µM (no result: LASV entry inh, Sm TGR block, Marburg entry inh)
CCOC(=O)c1c(NC(=O)c2cc(-c3ccc(Cl)s3)nc3ccccc23)sc(C(N)=O)c1C	none
CCCNC(=O)c1ccc(C2SCC(=O)N2CCc2ccccc2)cc1 (configuration not stated)	LASV entry inh 10µM
O=C(Nc1ccc(Cl)c(Cl)c1)Nc1ccccc1C(=O)O	LASV entry inh 3.55µM, Marburg entry inh inconclusive (no result: Sm TGR block)
CC(=O)Nc1cc(O)c2nonc2c1O	VACV mCherry inh 11.2µM, Vaccinia Venus 3.55µM (no result: LASV entry inh, Sm TGR block, FMDV inh, Marburg entry inh)
COc1ccc([N+](=O)[O-])cc1NC(=O)C(C)OC(=O)Cc1ccc(OC)c(OC)c1 (configuration not stated)	Marburg entry inh inconclusive (no result: Sm TGR block)
Cc1cc(C(=O)NCCCN2CCN(c3cc(Cl)ccc3C)CC2)n(-c2ccccc2)n1	Vaccinia Venus inconclusive, FMDV inh inconclusive (no result: LASV entry inh)
